Measurements: PubChem BioAssay AID624483 (NMMLSC, 2012)
Screen size: about 360,000 compounds; about 11,000 (3.1%) were called active. About 2% were inconclusive and are not listed. The list comes from a sample in which actives are over-represented; it also holds similar structures and randomly drawn compounds. Values without a mark were called inactive. No stated cut-off is given here; in the data, active means fluorescence intensity above about 16000; inconclusive means no clear call, values can overlap the other calls; inactive means below that.

test: counter-screen for toxin protease inhibitors: compound fluorescence, primary screen, artefact control for toxin protease inhibitor project, biochemical, multiplex microsphere, HTS (AID 624483); conditions: compound autofluorescence counterscreen, microsphere flow cytometry; active compounds read high

Row | Structure (SMILES) | fluorescence intensity
1 | Cc1ccc(S(=O)(=O)N2CCN(C(=O)Cn3c(=O)cnc4ccccc43)CC2)c(C)c1 | 5660
2 | Cn1c2c(c(=O)n(C)c1=O)C(c1cccc(F)c1)C(C#N)=C(N)O2 (stereo not drawn) | 4470
3 | S=C1SCN(CCN2CCOCC2)CN1Cc1ccccc1 | 24500 (active)
4 | CCOC(=O)C1(CCOC)CCN(Cc2ccc(C(=O)OC)cc2)CC1 | 4510
5 | O=C(CC[C@H]1O[C@@H](n2ccc(=O)[nH]c2=O)[C@H](O)[C@@H]1O)N[C@H](Cc1ccccc1)C(=O)NCCCN1CCCC1=O | 4310
6 | Cc1ccc2[nH]c(=O)c(-c3nc4c(C)cccn4c3NCc3ccco3)cc2c1 | 2400
7 | Fc1ccc(N2CCN(Cc3ccc4c(c3)OCO4)CC2)cc1 | 22800 (active)
8 | Cc1cccc2cc(CN(C(=O)c3cccs3)c3ccccc3)c(=O)[nH]c12 | 2690
9 | OC(c1ccccc1)C(CN1CCOCC1)c1ccccc1 (stereo not drawn) | 4580
10 | CC(OC(=O)CN1C(=O)c2ccccc2C1=O)C(=O)c1ccccc1 (stereo not drawn) | 8630
11 | COC(=O)c1ccc(CN2CCC(CO)(Cc3ccc(OC)cc3)CC2)cc1 | 3600
12 | CC(=O)c1c(Nc2ccccc2)sc(C(=O)c2ccccc2)c1C | 2060
13 | CCC1(CC)NC(=O)N(Cc2nc3ccccc3s2)C1=O | 3380
14 | O=C(NCc1ccc(F)cc1)c1cc(C2CCCCN2C(=O)C2CCCCC2)on1 (stereo not drawn) | 3660
15 | O=C(NCc1cccnc1)c1cc(C2CCCN(C(=O)C3CCCCC3)C2)on1 (stereo not drawn) | 3680
16 | O=C(NC1CCCCCC1)c1cccnc1Sc1ccc(Cl)cc1 | 2130
17 | CCc1ccc2c(c1)NC(=O)C2(C)Cc1ccc(OC(F)(F)F)cc1 (stereo not drawn) | 2900
18 | CC(=O)Nc1ccc(NC(=O)CSCc2cnn(-c3ccccc3)c2-n2cccc2)cc1 | 21800 (active)
19 | CCC(=NCc1ccco1)c1c(O)n(Cc2ccccc2)c(=O)[nH]c1=O | 16900 (active)
20 | Cc1ccc(C(=O)Nc2ccccc2C(=O)NC2CCCCC2)cc1S(=O)(=O)N1CCOCC1 | 16600 (active)
21 | CCOC(=O)Cn1c(SC)nc2sc3c(c2c1=O)CC(C)(C)OC3 | 6860
22 | O=C(c1cc(COc2ccc(F)cc2F)on1)N1CCOCC1 | 6230
23 | CCOC(=O)N1CCN(C(=O)c2cnc3n(c2=O)CCS3)CC1 | 2800
24 | Cc1cc(C)cc(NS(=O)(=O)Cc2ccccc2)c1 | 3320

Row | Structure (SMILES) | fluorescence intensity
25 | COC(=O)c1ccc(CNC(=O)c2ccc3oc(C(C)C)nc3c2)cc1 | 6320
26 | Nc1nc(CSc2nnnn2-c2ccccc2)nc(Nc2ccccc2)n1 | 4030
27 | O=S(=O)(NCc1ccccn1)c1ccc(Br)s1 | 18000 (active)
28 | COc1cccc(-n2c(=O)c3c(C)c(C(=O)N(C)C)sc3n(CC(=O)NCCc3ccc(OC)c(OC)c3)c2=O)c1 | 4050
29 | COc1ccc(C(=O)Nc2cc(S(=O)(=O)N3CCCC3)ccc2Cl)cc1 | 3660
30 | Cn1nc(-c2ccc(Cl)cc2)c2cc(C(=O)NCc3ccco3)sc21 | 5560
31 | O=C(O)c1ccc(COCC(F)(F)F)cc1 | 16300 (active)
32 | C#CCCCc1nc2ccccc2c(=O)n1N | 2060
33 | CCNC(=O)C1CCCN(C(=O)c2cc(F)ccc2C)CC1 (stereo not drawn) | 3900
34 | COc1ccccc1CNC(=O)c1cc(-c2cc(Cl)ccc2C)n[nH]1 | 3000
35 | Cc1ccc(Oc2ccc3c(c2)C(=O)N(c2cccc4cccnc24)C3=O)cc1 | 21000 (active)
36 | CCOC(=O)N1CCN(C(=O)c2cn(C)c3ccc(S(=O)(=O)N4CCCC4)cc3c2=O)CC1 | 19900 (active)
37 | CCOc1ccc(S(=O)(=O)Nc2nccs2)cc1 | 4450
38 | CCCc1[nH]nc2c1C(c1ccc(Br)s1)C(C#N)=C(N)O2 (stereo not drawn) | 2790
39 | CSc1cccc(NC(=S)N(C(C)C)C(C)c2ccccn2)c1 (stereo not drawn) | 3430
40 | CC(=O)N1C[C@@H](CO)[C@@H](N(C)C(=O)c2ccco2)C[C@H]1c1ccccc1 | 6130
41 | Nc1nnnn1/N=C/c1cccc(Br)c1 | 3440
42 | CC(=O)c1ccc(NC(=O)Cn2c(=O)oc3ccccc32)cc1 | 3040
43 | Cc1ccc(C(c2nnnn2CS(=O)(=O)c2ccc(C)cc2)N2CCC(C)CC2)cc1 (stereo not drawn) | 4360
44 | CCOc1ccc(OCC)c(NC(=O)CCS(=O)(=O)c2ccc(C)cc2)c1 | 3840
45 | CC1CC(C)CN(CCCNC(=O)c2csc3c2CCCCC3)C1 (stereo not drawn) | 5260
46 | CC1(C(=O)Nc2cccc3cccnc23)CCN1C(=O)CCC1CCCC1 (stereo not drawn) | 3540
47 | COc1cccc(NC(=O)C2(C)CCN2Cc2ccccc2Cl)c1 (stereo not drawn) | 3880
48 | OC[C@@H]1CN(Cc2ccc3c(c2)OCO3)C[C@H](n2cnc3c(NCc4ccco4)ncnc32)O1 | 3680

Row | Structure (SMILES) | fluorescence intensity
49 | CC1CCC(NS(=O)(=O)c2ccc3c(c2)n(C)c(=O)c(=O)n3C)CC1 (stereo not drawn) | 22600 (active)
50 | CCOC(=O)c1ccc(NC(=O)CSc2nnc(COc3ccccc3OC)n2C)cc1 | 23600 (active)
51 | O=C(COC(=O)Cc1ccc(Br)cc1)Nc1ccc(N2CCOCC2)cc1 | 8590
52 | COc1ccc(NC(=O)CCS(=O)(=O)c2cc3c(cc2Cl)NC(=O)CO3)cc1OC | 4470
53 | CC(=O)Nc1cc(-c2cccc(CO)c2)cn2c(-c3cccc(C(F)(F)F)c3)cnc12 | 3820
54 | COc1ccc(N(Cc2cc3ccc(C)cc3[nH]c2=O)S(=O)(=O)c2ccccc2)cc1 | 4310
55 | COc1ccc(CC(N)c2csc(NC(=O)Cc3ccccc3)n2)cc1 (stereo not drawn) | 3080
56 | COc1ccc(CCCNC(=O)C2Cc3c(-c4cccc(C(N)=O)c4)ccnc3O2)cc1 (stereo not drawn) | 3760
57 | CCN(C(=O)CN1CCN(Cc2ccccc2)CC1)c1c(N)n(Cc2ccccc2)c(=O)[nH]c1=O | 3390
58 | Cc1occc1C(=O)NNC(=S)NCC(C)C | 16400 (active)
59 | O/N=C(\C[n+]1ccccc1)c1ccc(Br)cc1 | 3050
60 | O=C(C1CCCO1)N(c1ccc(F)cc1)C1C=CS(=O)(=O)C1 (stereo not drawn) | 3830
61 | CN1OC[C@@H]2CN(C(=O)c3cccnc3)[C@H](c3ccc(N4CCCCC4)cc3)C[C@@H]21 | 4430
62 | COc1ccc(C)cc1NC(=O)CSc1ccc(Cl)cc1 | 2540
63 | COc1cccc(NC(=O)CCNS(=O)(=O)c2ccc3c(c2)oc(=O)n3C)c1 | 4240
64 | COc1ccc(OCCCC(=O)Oc2ccc(OC)cc2)cc1 | 21300 (active)
65 | COc1ccc(Nc2nc(-c3ccccc3)cs2)cc1 | 23300 (active)
66 | CC1Cc2[nH][nH]c(=O)c2C(C2CCCC2)O1 (stereo not drawn) | 6280
67 | O=C(CSCc1ccccc1)Nc1ccccc1 | 3440
68 | O=C(NC(=S)Nc1ccc(NC(=O)c2cccs2)cc1)c1ccc([N+](=O)[O-])cc1 | 8970
69 | COc1ccc(OC)c(C(=O)c2ccc(C(=O)O)cc2)c1 | 16800 (active)
70 | CN(CC(O)COc1ccc(S(=O)(=O)N2CCOCC2)cc1Cl)C1CCCCC1 (stereo not drawn) | 4510
71 | CC(=O)N(O)CCCCCNC(=O)CCC(=O)N(O)CCCCCNC(=O)CCC(=O)N(O)CCCCCNC(=O)CCC(=O)O | 3470
72 | CC1CC(C)CN(CC(=O)N2c3ccccc3CCc3ccccc32)C1 (stereo not drawn) | 17600 (active)

Row | Structure (SMILES) | fluorescence intensity
73 | CCOC(=O)N(C)c1c(CC)nc2c(OCc3ccccc3C(=O)OC)cccn12 | 3540
74 | CC(=O)Nc1cccc(-c2ccnc3c2CC(C)(C(=O)NCc2ccco2)O3)c1 (stereo not drawn) | 3800
75 | CS(=O)(=O)N(CC(=O)Nc1ccc(F)cc1)C1CCCCC1 | 3860
76 | CNC(=O)c1csc(-c2ccccc2)n1 | 22300 (active)
77 | CCSc1nc(=S)n(CC)c(C)c1C(C)=O | 19400 (active)
78 | COc1ccccc1CNC(=O)c1cc(-c2cc(F)ccc2OC)n[nH]1 | 3700
79 | COC(=O)CCSc1nccn1Cc1ccccc1 | 20500 (active)
80 | CC(C)C[C@H]1CN([C@@H](Cc2ccccc2)CN2CCC[C@@H]2CN2C(=O)C(=O)NC[C@@H]2Cc2ccc(O)cc2)C(=O)C(=O)N1CCc1ccccc1 | 5350
81 | COCc1cccc(-c2csc(C(O)c3ccc(F)cc3)n2)c1 (stereo not drawn) | 3440
82 | O=C(O)CSc1c2c(nc3cc(C(=O)Nc4cccc(C(F)(F)F)c4)ccc13)CCCC2 | 5110
83 | CCOC(=O)Nc1ccc2c(c1)N(C(=O)CCN1CCN(CCO)CC1)c1ccccc1CC2 | 5290
84 | O=C(CSc1nc2ccccc2o1)N1c2ccccc2Sc2ccc(Cl)cc21 | 22300 (active)
85 | CC1=NNC(=O)C1CC(=O)N/N=C/c1ccncc1 (stereo not drawn) | 4920
86 | Nc1c(-c2ccccc2)nnn1Cc1ccccc1 | 5560
87 | CCn1c(SCC(=O)Nc2cc(C)c(Cl)cc2OC)nnc1-c1ccco1 | 5870
88 | CSCCC(NS(=O)(=O)c1ccc2c(c1)oc(=O)n2C)C(=O)NCc1ccccc1 (stereo not drawn) | 4490
89 | CC1(C(=O)NS(=O)(=O)c2cccc(F)c2)CCN1C(=O)Cc1cc(F)ccc1F (stereo not drawn) | 3880
90 | N#C/C=C/N1CCN(Cc2ccc3c(c2)OCO3)CC1 | 3600
91 | O=C(O)C(c1cccs1)C1(O)CCCCC1 (stereo not drawn) | 3860
92 | CCCCOC(=O)Nc1nnc(CC(=O)NCc2ccccc2)s1 | 3980
93 | COC(=O)CCCCC1=CCC2C(=O)C=C(O)C2C1 (stereo not drawn) | 6010
